Potency and activity change, negative = cytotoxicity data for 38 compounds are collected here from PubChem BioAssay (NCATS).

Structures are written as SMILES. Results filed as inconclusive are left out. Entries that show only a call come without a potency. A number with no mark means an inactive call. Calls of active or inactive are those of the source. Calls follow the shape of the dose curve; as a rule, active = well fitted cell-killing curve with a large enough effect; inconclusive = small, poorly fitted or top-dose-only effect, or effect the other way; inactive = flat fitted curve, though single readings scatter. Where a SMILES comes first, the peptide text is derived from it. [ ]: non-standard residue; d: D form.

The first test concerns Hek293T. Nature of the test: Primary qHTS to identify gynecologic anti-cancer compounds using libraries of approved drugs and bioactive compounds (AID 1345084). Also: nearly all actives have a fitted effect of over 55% in size. As to conditions: Gynecologic cancer cell panel viability, ATPlite luminescence, 48 h, control line for the selectivity index; series mostly up to 57.5 µM. A digest of the protocol: (§1)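 Cell viability after 48 h drug treatment, ATPlite luminescence readout; five doses.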
With `C=C1C2=CC(O)C(C)C1(C)CC/C(C)=C/CCC1(C)OC1C2=O` (stereo not given), the Potency entry is “inactive”.

For the compound `C[C@H]1CN(C[C@H](Cc2ccccc2)C(=O)NCC(=O)O)CC[C@@]1(C)c1cccc(O)c1`, the Potency entry was “inactive”. Take `Cn1c(=O)cc(N2CCCC(N)C2)n(Cc2ccccc2C#N)c1=O` (stereo not given): the Potency entry is “inactive”.

With `CCC[C@@H]1C[C@@H](C(=O)N[C@@H]([C@H]2O[C@H](SC)[C@H](OP(=O)(O)O)[C@@H](O)[C@H]2O)[C@H](C)Cl)N(C)C1`, the Potency result was “inactive”. Take `COc1cc(/C=C/CO)ccc1O[C@@H]1O[C@H](CO)[C@@H](O)[C@H](O)[C@H]1O`: the Potency entry is “inactive”.

Consider `CC1(O)CCC2C(C(=O)O)=COC(OC3OC(CO)C(O)C(O)C3OC(=O)/C=C/c3ccc(O)cc3)C21` (stereo not given), for which the Potency entry is “inactive”. On the same count and under the same terms, to `C[C@@H](Nc1cc(NS(=O)(=O)N2CCC2)nc(SCc2cccc(F)c2F)n1)[C@@H](O)CO` belongs “inactive”.

The test system of the next test is JEG-3. The description is as above. As to conditions: Gynecologic cancer cell panel viability, ATPlite luminescence, 48 h; series mostly up to 57.5 µM. In short, it runs like this:
as §1
Regarding `COc1ccc(C(OC2OC(CO)C(O)C(O)C2O)C(C)O)cc1` (stereo not given), the Potency entry is “inactive”. With `CCOC(=O)N1CCC(NCCNC(=O)c2ccccc2C)CC1`, the Potency result was “inactive”. With `CCC(C)C(=O)O[C@@H]1[C@@H](O)[C@@H](O[C@H]2O[C@H](CO)[C@@H](O)[C@H](O)[C@H]2O)O[C@H](CO)[C@H]1O` (stereo not given in full), the Potency entry was “inactive”.

As for `Nc1ncnc2c1ncn2[C@H]1CCCO1`, the Potency entry is “inactive”. Same read-out and setting: next, `COc1cc(-c2cccc(O)c2)cc2c1OCO2`: “inactive”; `Nc1nc(CC(=O)Nc2ccc(CCNCC(O)c3ccccc3)cc2)cs1` (stereo not given): “inactive”. Consider `O=C(/C=C/c1c(C(=O)O)[nH]c2cc(Cl)cc(Cl)c12)Nc1ccccc1`, for which the Potency result was “inactive”. Turning to `CC1CCC2C(C)(C)C(O)CCC2(C)C12Cc1c(O)cc3c(c1O2)CN=C3N` (stereo not given), the Potency result was “inactive”. Still for that read-out and setting: to `CC[C@H]1OC(=O)C[C@@H](O)[C@H](C)[C@@H](O[C@@H]2O[C@H](C)[C@@H](O)[C@H](N(C)C)[C@H]2O)[C@@H](CCN2C[C@H](C)C[C@H](C)C2)C[C@@H](C)C(=O)/C=C/C(C)=C/[C@@H]1CO[C@@H]1O[C@H](C)[C@@H](O)[C@@H](OC)[C@H]1OC` belongs “inactive”; to `C[C@]12C=CC(=O)C=C1CC[C@@H]1[C@@H]2[C@@H](O)C[C@@]2(C)[C@H]1CC[C@]2(O)C(=O)COC(=O)CCC(=O)O`, “inactive”. Turning to `CC(C)=CCc1ccc(Oc2c(O)cc(C)cc2CO)c(C(=O)O)c1O`, the Potency entry is “inactive”. Consider `NS(=O)(=O)NCCNc1nonc1C(=Nc1ccc(F)c(Br)c1)NO`, for which the Potency result was “inactive”.

For `CCC(=O)NS(=O)(=O)c1ccc(-c2c(-c3ccccc3)noc2C)cc1`, the Potency result is “inactive”. As for `CC(=O)OC1C(O)C(C)=C(CCC(C)CC(=O)O)C2(C)CCCC(C)(C)C12` (stereo not given), the Potency entry was “inactive”. As for `COC1=CC(=O)O[C@@H](/C=C/c2ccccc2)[C@@H]1O`, the Potency result is “inactive”. As to `C[C@@H]1O[C@@H](O[C@@H]2[C@@H](O)[C@@H](O)[C@H](O[C@@H]3[C@@H](O)[C@@H](O[C@]4(CO)O[C@H](CO)[C@@H](O)[C@@H]4OC(=O)/C=C/c4ccc(O)cc4)O[C@H](CO)[C@H]3OC(=O)/C=C/c3ccc(O)cc3)O[C@H]2C)[C@H](O)[C@H](O)[C@H]1O`, the activity change, negative = cytotoxicity is -6.75% [at 11.6 µM]. Consider `COC(=O)[C@@H]1C2CC3c4[nH]c5ccccc5c4CCN3CC2CC[C@@H]1O` (stereo not given in full), for which the Potency entry is “inactive”. As to `C[C@@H]1O[C@@H](O[C@H]2[C@H](OC(=O)[C@]34CCC(C)(C)C[C@H]3C3=CCC5[C@@]6(C)CC[C@H](O[C@@H]7O[C@H](CO[C@@H]8OC[C@H](O)[C@H](O)[C@H]8O)[C@@H](O)[C@H](O)[C@H]7O)C(C)(C)C6CC[C@@]5(C)[C@]3(C)C[C@H]4O)OC[C@@H](O)[C@@H]2O)[C@H](O)[C@H](O)[C@H]1O[C@@H]1OC[C@H](O)[C@H](O[C@@H]2OC[C@@H](O)[C@H](O)[C@H]2O)[C@H]1O` (stereo not given in full), the activity change, negative = cytotoxicity is -1.75% [at 6.55 µM]. With `CC(=O)N[C@H](Cc1ccc(O)cc1)C(=O)N[C@H](CCCN=C(N)N)C(=O)N[C@H](Cc1ccccc1)C(N)=O` (Ac-[dY]-[dR]-[dF]-NH2), the Potency entry was “inactive”. Turning to `CC(NCc1ccc(OCc2cccc(F)c2)cc1)C(N)=O` (stereo not given), the Potency result was “inactive”. For `Cc1coc2c1CC1OC1(C)CCC1OC1(C)C2` (stereo not given), the Potency entry was “inactive”. The same measure, in the same setting: next, `C[C@]12CCC[C@](C)(C(=O)O)C1CCC13C=C(CO)C(CCC12)C3` (stereo not given in full): “inactive”. On the same count and under the same terms, to `COc1cc(/C=C/C(=O)OC(C)(C)C(OC2OC(CO)C(O)C(O)C2O)C(=O)OCc2ccc(OC3OC(CO)C(O)C(O)C3O)cc2)ccc1O` (stereo not given) belongs “inactive”. Regarding `COc1cc2c(cc1OC)CN(C(=O)[C@@H](NCc1ccncc1)C(C)(C)C)CC2`, the Potency entry was “inactive”.

For `O=C1NCc2nc3ccccc3c(=O)n2C1Cc1c[nH]c2ccccc12` (stereo not given), the Potency result is “inactive”.

For the compound `CC1=CC(=O)CC(C)(C)C1CCC(C)OC1OC(COC(=O)c2cc(O)c(O)c(O)c2)C(O)C(O)C1O` (stereo not given), the Potency entry was “inactive”. As to `CC1C/C=C/C=C\CCCCC(O)C/C=C/C(=O)O1` (stereo not given), the Potency result was “inactive”.

Regarding `CO[C@@]12CC3[C@@H]([C@@H](O)[C@@H](OC(C)=O)C4[C@](C)(COC(C)=O)CCC[C@]34C)[C@@H](C)C1=CC(=O)O2` (stereo not given in full), the Potency result is “inactive”. With `CC1(C)CCCC2(C)C(CO)C3CCC2C31` (stereo not given), the Potency entry was “inactive”.

`O=C(O[C@H]1[C@@H]2C=CO[C@@H](O[C@@H]3O[C@H](CO)[C@@H](O)[C@H](O)[C@H]3O)[C@@H]2[C@@]2(CO)O[C@@H]12)c1ccc(O)c(O)c1`: the Potency entry is “inactive”. As to `C=CC(C)(C)C12CC3C(=O)NC(Cc4cnc[nH]4)C(=O)N3C1Nc1ccccc12` (stereo not given), the Potency entry was “inactive”. `C=C1C2=CC(O)C(C)C1(C)CC/C(C)=C/CCC1(C)OC1C2=O` (stereo not given): the Potency entry is “inactive”. On the same count and under the same terms, next, `C[C@H]1CN(C[C@H](Cc2ccccc2)C(=O)NCC(=O)O)CC[C@@]1(C)c1cccc(O)c1`: “inactive”; `Cn1c(=O)cc(N2CCCC(N)C2)n(Cc2ccccc2C#N)c1=O` (stereo not given): “inactive”.

`CCC[C@@H]1C[C@@H](C(=O)N[C@@H]([C@H]2O[C@H](SC)[C@H](OP(=O)(O)O)[C@@H](O)[C@H]2O)[C@H](C)Cl)N(C)C1`: the Potency result was “inactive”.

With `COc1cc(/C=C/CO)ccc1O[C@@H]1O[C@H](CO)[C@@H](O)[C@H](O)[C@H]1O`, the Potency entry is “inactive”. With `CC1(O)CCC2C(C(=O)O)=COC(OC3OC(CO)C(O)C(O)C3OC(=O)/C=C/c3ccc(O)cc3)C21` (stereo not given), the Potency result was “inactive”. On to `C[C@@H](Nc1cc(NS(=O)(=O)N2CCC2)nc(SCc2cccc(F)c2F)n1)[C@@H](O)CO`, for which the Potency result is “inactive”.
